Assay results as given in PubChem BioAssay AID602384 (National Center for Advancing Translational Sciences (NCATS), 2012).
Calls of active or inactive are those of the source. The call rests on the fitted dose curve; in most records, active means well fitted curve in the direction sought with a large enough effect; inactive means no such curve, though single readings can be large or run the other way.

What follows are compounds tested against Pyruvate kinase PKM (Homo sapiens) (UniProt P14618) (assay: qHTS for Activators of Human Muscle Isoform 2 Pyruvate Kinase: Extended Characterization). Details: purified PKM2, ATP production, Kinase-Glo luminescence.
Chain of Pyruvate kinase PKM (Homo sapiens) (P14618 whole entry, looked up, canonical isoform): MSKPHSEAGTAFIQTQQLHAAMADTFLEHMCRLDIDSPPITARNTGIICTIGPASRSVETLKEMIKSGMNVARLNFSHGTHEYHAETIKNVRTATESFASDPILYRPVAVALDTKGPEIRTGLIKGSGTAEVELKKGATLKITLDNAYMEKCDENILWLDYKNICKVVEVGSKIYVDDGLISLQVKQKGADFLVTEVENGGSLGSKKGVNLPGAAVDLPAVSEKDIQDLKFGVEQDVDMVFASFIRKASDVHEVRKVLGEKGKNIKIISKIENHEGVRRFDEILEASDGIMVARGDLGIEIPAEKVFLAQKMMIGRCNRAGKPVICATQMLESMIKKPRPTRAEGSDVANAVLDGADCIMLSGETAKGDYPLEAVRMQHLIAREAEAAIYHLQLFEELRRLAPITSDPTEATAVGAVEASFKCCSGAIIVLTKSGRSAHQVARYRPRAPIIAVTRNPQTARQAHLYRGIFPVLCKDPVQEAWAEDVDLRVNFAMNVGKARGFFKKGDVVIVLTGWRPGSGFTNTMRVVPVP
Procedure: Human pyruvate kinase muscle 2 (hPK-M2) enzyme was supplied as a highly purified (>95% pure) preparation from Harvard Medical School and assayed for its ability to generate ATP from ADP using phosphoenolpyruvate (PEP) as a substrate. ATP generation was detected in a coupled reaction by luciferase-mediated luminescence, an ATP-dependent process. Pyruvate kinase substrates, PEP and ADP, were present in the assay at Km and approximately 10-fold below Km respectively. The enzyme was assayed at an intermediate level of activity to screen for both inhibitors and activators. NIH Chemical Genomics Center [NCGC] NIH Molecular Libraries Probe Centers Network [MLPCN] MLPCN Grant: MH085679 Assay Submitter (PI): Matthew G. Vander Heiden, Harvard Medical School
Three uL of substrate mix (at r.t.) in assay buffer (50 mM Imidazole pH7.2, 50 mM KCl, 7 mM MgCl2, 0.01% Tween 20, 0.05% BSA) was dispensed into white solid bottom 1,536 well microtiter plates so that the final concentrations of substrates in the assay were 0.1 mM ADP and 0.5 mM PEP. 23 nL of compound were delivered by a pin tool and 1 uL of enzyme mix (final concentration of 0.1 nM) in assay buffer (4 degree Celsius) was added. Plates were incubated at room temperature for 1 hour. Two uL of detection mix (Kinase-Glo, Promega; at 4 degree Celsius protected from light) was added and luminescence read by a ViewLux (Perkin Elmer) at 1 second exposure/plate. Data were normalized to the uninhibited (column 3) and AC100 inhibition (no enzyme in column 2). To monitor activation, the first column contained a titration of the activator, NCGC00031955-03 (16-point 1:2 dilutions in duplicate starting at 57 uM) and the first 16 rows of column 4 contained 57 uM of NCGC00031955-03.

Potency, active:
Cc1cc2c(s1)c1cnn(Cc3cc(F)ccc3F)c(=O)c1n2C 1.12 µM
Cc1cc2c(s1)c1cnn(Cc3ccc(F)cc3F)c(=O)c1n2C 0.891 µM
COc1cccc(Cn2ncc3c4sc(S(C)=O)cc4n(C)c3c2=O)c1 (stereo not given) 0.073 µM
Cc1cc2c(s1)c1cnn(Cc3c(Cl)ccc(C)c3F)c(=O)c1n2C 1.26 µM
Cc1cc2c(s1)c1cnn(Cc3cc(F)c(F)cc3F)c(=O)c1n2C 1.12 µM
